The record followed here is PubChem BioAssay AID1347075 (National Center for Advancing Translational Sciences (NCATS), 2019).

The structures appear in SMILES notation. Screen size: about 400,000 compounds; about 5,500 (1.4%) were called active. Roughly 9% stayed inconclusive and do not appear here. Calls follow the shape of the dose curve; as a rule, active = well fitted cell-killing curve with a large enough effect; inconclusive = small, poorly fitted or top-dose-only effect, or effect the other way; inactive = flat fitted curve, though single readings scatter. Shown is part of a subset that was picked to be rich in actives. Entries that show only a call come without a potency.
Potency is read from the fitted curve at half-maximal effect.

The nature of the assay: qHTS assay for MDR1-selective chemotherapeutics: Primary screen using the parental adenocarcinoma cell KB-3-1. Also: nearly all actives have a fitted effect of over 60% in size. To be noted: KB-3-1 viability, CellTiter-Glo ATP luminescence, 72 h; series mostly up to 46.1 µM. The method, boiled down: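 Viability of parental KB-3-1 cells, measured by CellTiter-Glo luminescence, followed a 72 h incubation at 37 °C with pinned compounds in phenol-red-free DMEM containing 10% FBS.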
As to `CCc1nc2onc(C)c2c(=O)n1CC(=O)O`, the Potency entry was “inactive”. Regarding `Cc1cccc(NC(=S)NCc2ccc3[nH]c4c(c3c2)CCCC4)c1`, the Potency is 16.4 µM (active). Turning to `c1ccc(-c2cc(N3CCCCC3)c3ccccc3n2)cc1`, the Potency entry was “inactive”. In the case of `O=C(c1ccc(Cl)cc1)n1nc(-c2cccnc2)nc1NCc1ccc(F)cc1`, the Potency entry was “inactive”. To `COc1cccc(CNC(=O)C(=O)NCC(c2cccs2)S(=O)(=O)c2ccccc2)c1` (stereo not drawn) belongs “inactive”; to `Cc1ccc(-c2ccc(CN3C(C(C)C)C(=O)N(Cc4cn(CCC5OCCO5)nn4)CCS3(=O)=O)cc2)cc1` (stereo not drawn), 18.4 µM (active). Take `O=C(NC1CCCCC1)c1ccc2c(c1)N(Cc1ccc(Cl)cc1)C(=O)c1ccccc1S2=O` (stereo not drawn): the Potency result was “inactive”. For the molecule `Cc1cc2c(cc3c(SCc4cccc(Cl)c4)nnc(C)n32)o1`, the Potency result was “inactive”. As for `O=C(c1cccc(Cl)c1)N1CCN(CCc2ccncc2)CC1`, the Potency result is “inactive”. The result for `Cc1ccc(-c2cc(=O)c3ccc(F)cc3[nH]2)cc1` reads “inactive”; that for `O=C(Oc1ccc(-c2nc(-c3ccccn3)no2)cc1)c1ccccc1`, 7.31 µM (active); that for `COc1ccc(NC(=O)c2cnc(Nc3ccc(C)c(Cl)c3)c3ccccc23)cc1OC`, “inactive”. For `Cc1cccn2c(=O)c(C(=O)NC(C)c3ccccc3)cnc12` (stereo not drawn), the Potency entry was “inactive”. As to `COC(=O)c1ccc(NC(=O)c2cnn(-c3ccc(Cl)cc3)c2C2CCN(C(=O)OC(C)(C)C)CC2)cc1`, the Potency result was “inactive”.

For the molecule `COc1cc(CNC(=O)c2cc3n(n2)CCCN(Cc2cccc(F)c2)C3=O)cc(OC)c1OC`, the Potency result is “inactive”.

For `COC(=O)c1cc(NC(=O)CCS(=O)(=O)c2cc(Br)cc3c2N(C(=O)C2CC2)CC3)cc(C(=O)OC)c1`, the Potency entry was “inactive”. The result for `CCCC[C@H]1COCCS(=O)(=O)N1Cc1cccc(Cl)c1` reads “inactive”. Regarding `CN(C)c1ccc(/C=C/c2c3ccccc3nc3ccccc23)cc1`, the Potency entry is “inactive”. For `Cc1ccc(C)c(S(=O)(=O)N2CCN(c3ncnc4sccc34)CC2)c1`, the Potency was 9.2 µM (active). As for `COc1cc2c(-c3ccc4c(c3)OCO4)c(-c3ccsc3)oc(=O)c2cc1OC`, the Potency entry was “inactive”.

As for `COC(=O)C1C(=O)c2c([nH]c(C(=O)OCCSC)c2C)CC1C` (stereo not drawn), the Potency entry is “inactive”. The result for `COc1ccc(CNC(=O)CSc2nc3ccccc3nc2Cc2ccccc2)cc1` reads “inactive”. As to `O=C(Cn1cnc2c(cnn2-c2ccccc2)c1=O)NCc1ccccc1`, the Potency was 8.2 µM (active). Consider `Cc1cc(O)c(C(c2ccccc2)N2CCN(c3ccccc3F)CC2)c(=O)n1Cc1ccco1` (stereo not drawn), for which the Potency result was “inactive”. Turning to `COc1ccc(Cl)cc1NC(=O)C1CC(=O)N(c2ccc(F)cc2)C1` (stereo not drawn), the Potency result was “inactive”. In the case of `CN(C)c1ccc(CSc2ccccc2)cc1`, the Potency result was “inactive”. Turning to `CCN(Cc1ccccc1)Cc1c(O)ccc2c(=O)c(-c3ccc(Cl)cc3Cl)coc12`, the Potency result is “inactive”. On to `CSc1cccc(NC(=O)CSc2ccccc2)c1`, for which the Potency result was “inactive”. To `CC(C)c1cc(C(=O)N/N=C/C(Br)=C/c2ccccc2)n[nH]1` belongs 10.3 µM (active). Consider `Cc1cccc(NC(=O)c2ccc([N+](=O)[O-])o2)c1`, for which the Potency was 9.2 µM (active).

For the molecule `COc1cccc(NC(=O)Nc2ccc3c(c2)N(C)C(=O)c2ccccc2S3)c1`, the Potency result was “inactive”. In the case of `COc1ccc(CNC(=O)c2ccc3c(c2)nc2n3CCOC2)c(OC)c1`, the Potency entry is “inactive”.

`Cc1nn(-c2ccccc2)c(Cl)c1/C=N/NC(=O)c1nn(C)cc1[N+](=O)[O-]`: the Potency is 18.4 µM (active). The result for `COc1cc(Cl)ccc1Nc1ncc(C(=O)N2CCN(c3ccccc3OC)CC2)c2ccccc12` reads “inactive”; that for `CC1CN(S(=O)(=O)c2ccc(C(=O)Nc3sccc3C(N)=O)cc2)CC(C)O1` (stereo not drawn), “inactive”; that for `COc1cc(Cl)c(C)cc1Nc1nnc(-n2nc(C)cc2C)c2ccccc12`, “inactive”.

Consider `CC(C)(C)n1nc(Cc2cccc3ccccc23)c(C#N)c1N`, for which the Potency result was “inactive”. As for `CC(OC(=O)/C=C/c1ccccc1)C(=O)NC1CCCCC1C` (stereo not drawn), the Potency entry is “inactive”. On to `CS(=O)c1ccc(/C=C2\C=Cc3ccccc32)cc1` (stereo not drawn), for which the Potency result was “inactive”. For `NS(=O)(=O)c1ccc(CNC(=O)c2cccc(S(=O)(=O)N3CCc4ccccc43)c2)cc1`, the Potency entry is “inactive”.

For the molecule `O=C(CSc1nc(-c2cccc(F)c2)[nH]c1-c1ccccc1)Nc1ccc2c(c1)OCO2`, the Potency entry was “inactive”. For `COc1ccc(CNC(=O)CSCc2nc(-c3ccccc3F)oc2C)cc1`, the Potency result is “inactive”. Take `COc1ccccc1C(c1nnnn1C(C)(C)C)N1CCN(Cc2ccccc2)CC1` (stereo not drawn): the Potency result is “inactive”. As for `O=C(COC(=O)c1cnc(Cl)c(Cl)c1)NCc1ccco1`, the Potency result is “inactive”. On to `CCn1c(C)c(C)c2cc(C(=O)N3CCN(c4cccc(C)c4C)CC3)ccc21`, for which the Potency result was “inactive”. With `CNC(=O)c1cccc2nc3ccccc3nc12`, the Potency is 16.4 µM (active). With `C/C(CC(=O)NCc1ccc(Cl)cc1)=N\NC(=O)COc1ccc(C)cc1Br`, the Potency is 5.17 µM (active). With `COc1ccc(Nc2cc(Sc3ccc(OC)cc3)ncn2)cc1`, the Potency result was “inactive”. For the molecule `COc1cc(C2CC(=O)Oc3cc(OC)c(OC)c(OC)c32)cc(OC)c1OC` (stereo not drawn), the Potency entry was “inactive”.

Consider `CCCC1=Nc2cc(C(=O)NCc3ccco3)ccc2Sc2ccccc21`, for which the Potency was 5.8 µM (active). As for `CC(=O)c1ccc(NC(=O)C2CCN(S(=O)(=O)c3c(C)noc3/C=C/c3ccc(C)cc3)CC2)cc1`, the Potency result is “inactive”. In the case of `COc1ccc(S(=O)(=O)c2cn(C)c3cc(N4CCCCC4)c(F)cc3c2=O)cc1`, the Potency entry is “inactive”.

Turning to `CC1CCCCN1S(=O)(=O)c1ccc(S(=O)(=O)N(CC(=O)Nc2ccccc2)Cc2cccs2)cc1` (stereo not drawn), the Potency entry is “inactive”.

With `O=C(C[n+]1ccncc1)c1ccc2c(c1)CCCC2`, the Potency result is “inactive”. In the case of `CCOc1ccccc1NC(=S)N1CCN(c2cccc(C)c2C)CC1`, the Potency result was “inactive”. As for `CCN(CC)S(=O)(=O)c1cc(C(=O)Nc2cc(S(=O)(=O)N3CCOCC3)ccc2N2CCCC2)ccc1F`, the Potency result is “inactive”. In the case of `CCOc1ccc(Nc2nc3c(S(=O)(=O)c4cccc(Cl)c4)nnn3c3ccsc23)cc1`, the Potency result was “inactive”.

Take `Cc1[nH]c2ccc(C(=O)N3CCN(C)CC3)cc2c1C`: the Potency entry is “inactive”. With `COc1ccc(-c2nnc(SCC(=O)Nc3ccccc3C)o2)cc1OC`, the Potency result is “inactive”. To `Cc1noc(C)c1S(=O)(=O)N(CC(=O)Nc1ccc2c(c1)OCCO2)c1ccc(C(C)C)cc1` belongs “inactive”. To `CCOC(=O)c1ccc(-c2ccc(/C=C(\C#N)C(=O)Nc3ccc(C)cc3)o2)cc1` belongs “inactive”; to `COc1ccccc1C(=O)NCCn1cc(SCc2ccccc2Cl)c2ccccc21`, “inactive”; to `COc1cccc(C(=O)Nc2ccc(N3CCN(C(=O)c4ccco4)CC3)cc2)c1`, 4.61 µM (active). Consider `CC1CCCCN1Cc1c(O)ccc2c(=O)c(-c3cccc(Cl)c3)c(C(F)(F)F)oc12` (stereo not drawn), for which the Potency entry is “inactive”. Regarding `CCCN1CCc2nc(N3CCN(C)CC3)ncc2C1`, the Potency entry was “inactive”.

On to `Cc1c2cnn(-c3ccccc3)c(=O)c2c(C)n1C(C)C(=O)Nc1ccc(Br)cc1F` (stereo not drawn), for which the Potency entry is “inactive”. For the molecule `COc1ccc(C)cc1-n1c(-c2ccc(C)cc2)cc2c1CC(C)(C)CC2=O`, the Potency result was “inactive”.

As for `CCc1ccc(OCCCn2c(CCCNC(=O)C3CCCCC3)nc3ccccc32)cc1`, the Potency entry was “inactive”. For the molecule `CCC(=C/c1sc2ccc3ccccc3c2[n+]1C)/C=C1\Sc2ccc3ccccc3c2N1C`, the Potency is 9.2 µM (active). Turning to `COc1ccc(C(F)(F)F)cc1NC(=O)c1sc2nc(-c3cccs3)ccc2c1N`, the Potency result was “inactive”. As to `CCOC(=O)c1cc(-c2sc(NC(=O)c3ccccc3)nc2C)n(Cc2ccccc2)n1`, the Potency is 23.1 µM (active). As to `CCCCn1c(CNC(=O)C23CC4CC(CC(C4)C2)C3)nnc1SCC(=O)Nc1ccc(C)cc1`, the Potency result was “inactive”. Regarding `Cc1ccc2nc(CNC(=O)c3ccccc3)[nH]c2c1`, the Potency result was “inactive”. To `N#CC1=C(N)Oc2cc(O)ccc2C1C1CCCCC1` (stereo not drawn) belongs “inactive”; to `COC(=O)c1cc(NC(=O)CCc2c(C)nc3c4c(C)cc(C)nc4nn3c2C)cc(C(=O)OC)c1`, “inactive”; to `Cc1ccc(CC2(C)C(=O)Nc3ccc(OC(F)(F)F)cc32)cc1` (stereo not drawn), “inactive”. For the molecule `CC(C)c1ccc2oc(-c3cc(NC(=O)c4cccs4)ccc3Cl)nc2c1`, the Potency result is “inactive”. To `CC1CCN(C(=O)c2ccc(S(=O)(=O)Cc3cc(F)ccc3F)c([N+](=O)[O-])c2)CC1` belongs 23.1 µM (active); to `Cc1cc(NC(=O)CSc2nc3c(cc2C#N)CCCCC3)no1`, 5.8 µM (active). To `Cc1cccc(OCCSc2nc3ccccc3n2CC(=O)N2CCCCC2)c1C` belongs “inactive”.

As for `COc1ccccc1/C=N\Nc1cc(C)nc(-n2nc(C)cc2C)n1`, the Potency was 7.31 µM (active). Regarding `Cc1cc(N2CCN(c3cccc(C(F)(F)F)c3)CC2)n2nc(-c3ccccc3)nc2n1`, the Potency entry is “inactive”. Take `Cc1ccc(CN2CCCn3nc(C(=O)NCc4ccccc4Cl)cc3C2=O)cc1`: the Potency result was “inactive”. Regarding `Cc1ccc(NC2=C(c3ccc(C(F)(F)F)cc3)C(=O)c3ccccc32)cc1F`, the Potency result is “inactive”.

As for `CS(=O)(=O)Nc1ccc(C(=O)N2CCCC2)cc1`, the Potency result was “inactive”.

In the case of `NC(=O)C1(N2CCCCC2)CCN(C(=S)Nc2ccc(Cl)cc2)CC1`, the Potency was 11.6 µM (active). For the molecule `Cc1cccc(CC(=O)N2CC(=O)Nc3ccc(F)cc3C2c2ccccc2)c1` (stereo not drawn), the Potency result was “inactive”. Consider `COc1ccc(-c2noc(CSc3nc(C)cc(=O)[nH]3)n2)cc1OC`, for which the Potency entry is “inactive”. To `Cc1ccc(F)cc1S(=O)(=O)N1CCC(c2nc3ccccc3s2)CC1` belongs “inactive”; to `COc1ccc(Nc2ncc(C(=O)N3CCN(c4ccccc4OC)CC3)c3ccccc23)cc1`, “inactive”; to `CSc1nnc(NC(=O)c2nc(S(=O)(=O)Cc3ccc(C)cc3)ncc2Cl)s1`, 16.4 µM (active).

Turning to `COCCNC(=O)CSc1nc(-c2ccccc2)[nH]c1-c1ccc(C)cc1`, the Potency entry was “inactive”. For `COc1cccc(-c2nc(S(=O)(=O)c3ccc(C)cc3)c(NCc3ccccc3)o2)c1`, the Potency result was “inactive”. To `CC(C)c1ccc(NC(=O)c2cc(S(=O)(=O)N3CCc4ccccc4C3)ccc2F)cc1` belongs “inactive”. Regarding `CCOC(=O)c1cc2c(=O)n3ccccc3nc2n(CC2CCCO2)c1=NC(=O)c1ccccc1Br` (stereo not drawn), the Potency result is “inactive”. To `Cc1oc(C)c2c(=O)cc(-c3ccc4c(c3)OCO4)cc(OC(=O)c3ccc(Cl)cc3)c12` belongs “inactive”. As to `COc1ccc(NC(=O)N2CCCn3nc(C)cc32)cc1OC`, the Potency result is “inactive”. As to `COc1ccccc1N1CCN(CCCNC(=O)c2cnn(-c3ccccc3Cl)c2C2CCN(C(=O)OC(C)(C)C)CC2)CC1`, the Potency entry was “inactive”.
